# Measurements reported in PubChem BioAssay.
# Potency and affinity values are given separately. A number with no mark means an inactive call. The rule behind the calls is not given here.
# Test: cytotoxicity in OVCAR8 ovarian cancer cells, dose response, PAX8 project, cell-based, plate reader, dry powder samples (AID 743197)
# Conditions: series mostly up to 35 µM; activity change, negative = cytotoxicity: at the top concentration
row,SMILES,"activity change, negative = cytotoxicity"
1,C[C@@H]1CCCCO[C@@H](CN(C)Cc2ccc(C(F)(F)F)cc2)[C@@H](C)CN([C@@H](C)CO)C(=O)c2cc(NS(=O)(=O)c3ccc(F)cc3)ccc2O1,-0.838% [at 30 µM]
2,COc1ccc(NC(=O)Nc2ccc3c(c2)C(=O)N([C@@H](C)CO)C[C@@H](C)[C@@H](CN(C)CC2CCCCC2)OCCCC[C@@H](C)O3)cc1,12.9%
3,COc1cccc(S(=O)(=O)N2CC[C@H]3[C@@H](CO)N(C)c4ccc(C#Cc5ccc(F)cc5)cc4[C@H]32)c1,26.7%
4,C[C@@H]1CCCCO[C@H](CN(C)Cc2ccc(C(F)(F)F)cc2)[C@H](C)CN([C@@H](C)CO)C(=O)c2cc(NS(=O)(=O)c3cccs3)ccc2O1,-3.25%
5,C[C@@H]1CN([C@@H](C)CO)C(=O)Cc2cc(NC(=O)NC3CCCCC3)ccc2O[C@@H]1CN(C)Cc1ccc(-c2ccccc2)cc1,-14.6%
6,O=C(Nc1ccc(Cl)c(Cl)c1)N[C@@H]1CC[C@H](CCn2cc(C3CCCCC3)nn2)O[C@H]1CO,2.73%
7,C[C@@H]1CN([C@@H](C)CO)C(=O)Cc2cc(NC(=O)CCC(F)(F)F)ccc2O[C@H]1CN(C)Cc1ccc(-c2ccccc2)cc1,19%
8,O=S(=O)(c1ccccc1F)N1CC[C@@H]2[C@@H](CO)Nc3ccc(C4=CCCCC4)cc3[C@@H]21,2.38%
9,Cc1noc(C)c1S(=O)(=O)N(C)C[C@@H]1OCCCC[C@H](C)Oc2ccc(NS(=O)(=O)c3ccc(Cl)cc3)cc2C(=O)N([C@H](C)CO)C[C@@H]1C,-8.7%
10,C[C@@H]1CCCCO[C@H](CN(C)Cc2ccc(Cl)c(Cl)c2)[C@H](C)CN([C@@H](C)CO)C(=O)c2cc(NC(=O)Nc3ccccc3)ccc2O1,12.4%
